Where “and” joins values, the source holds several entries; their conditions need not be identical. Identical values can stand only once. Like-named read-outs stand apart in the source and are kept apart here.
How the values were obtained:
HIPK2 = details: concentration: 1 μM, replicates: in singlicate, n = 1
HIPK3 = details: concentration: 1 μM, replicates: in singlicate, n = 1
HIPK4 = details: concentration: 1 μM, replicates: in singlicate, n = 1
HPK1 = details: concentration: 1 μM, replicates: in singlicate, n = 1
HUNK = details: concentration: 1 μM, replicates: in singlicate, n = 1
ICK = details: concentration: 1 μM, replicates: in singlicate, n = 1
IGF1R = details: concentration: 1 μM, replicates: in singlicate; n = 1
IKK-alpha = tested on: T1, IKK-alpha; details: concentration: 1 μM, replicates: in singlicate, n = 1
T1 construct: gene CHUK

IKK-beta = tested on: T2, IKK-beta; details: concentration: 1 μM, replicates: in singlicate; n = 1
T2 construct: gene IKBKB

IKK-epsilon = tested on: T3, IKK-epsilon; details: concentration: 1 μM, replicates: in singlicate, n = 1
T3 construct: gene IKBKE

INSRR = details: concentration: 1 μM, replicates: in singlicate, n = 1
INSR = details: concentration: 1 μM, replicates: in singlicate, n = 1
IRAK1 = details: concentration: 1 μM, replicates: in singlicate, n = 1
IRAK3 = details: concentration: 1 μM, replicates: in singlicate; n = 1
IRAK4 = details: concentration: 1 μM, replicates: in singlicate, n = 1
ITK = details: concentration: 1 μM, replicates: in singlicate, n = 1
[1] = tested on: JAK1(JH1domain-catalytic); details: concentration: 1 μM, replicates: in singlicate, n = 1
[2] = tested on: JAK1(JH2domain-pseudokinase); details: concentration: 1 μM, replicates: in singlicate, n = 1
[3] = tested on: JAK2(JH1domain-catalytic); details: concentration: 1 μM, replicates: in singlicate, n = 1
[4] = tested on: JAK3(JH1domain-catalytic); details: concentration: 1 μM, replicates: in singlicate; n = 1
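Further: KINOMEscan kinase panel screen.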

## COc1ccc(-c2nc3n(c2-c2ccncc2)CCC3)cc1 [SKF-104493]
HIPK2; 1 µM
  %Inh: 11% and 0%
HIPK3; 1 µM
  %Inh: 0% and 17%
HIPK4; 1 µM
  %Inh: 2% and 0%
HPK1; 1 µM
  %Inh: 17% and 0%
HUNK; 1 µM
  %Inh: 35% and 0%
ICK; 1 µM
  %Inh: 32% and 10%
IGF1R
  %Inh: 0%
IKK-alpha; 1 µM
  %Inh: 1% and 0%
IKK-beta
  %Inh: 0%
IKK-epsilon; 1 µM
  %Inh: 0% and 20%
INSRR; 1 µM
  %Inh: 1% and 0%
INSR; 1 µM
  %Inh: 5% and 0%
IRAK1; 1 µM
  %Inh: 12% and 0%
IRAK3
  %Inh: 0%
IRAK4; 1 µM
  %Inh: 0% and 2%
ITK; 1 µM
  %Inh: 0% and 1%
[1]; 1 µM
  %Inh: 0% and 9%
[2]; 1 µM
  %Inh: 43% and 41%
[3]; 1 µM
  %Inh: 11% and 0%
[4]
  %Inh: 0%

## Cc1cccc(-c2nc(Nc3ccc4[nH]nnc4c3)c3ccccc3n2)n1 [GW867587]
HIPK2
  %Inh: 0%
HIPK3
  %Inh: 0%
HIPK4
  %Inh: 0%
HPK1
  %Inh: 0%
HUNK
  %Inh: 37%
ICK
  %Inh: 0%
IGF1R
  %Inh: 0%
IKK-alpha
  %Inh: 0%
IKK-beta
  %Inh: 0%
IKK-epsilon
  %Inh: 0%
INSRR
  %Inh: 0%
INSR
  %Inh: 0%
IRAK1
  %Inh: 0%
IRAK3
  %Inh: 0%
IRAK4
  %Inh: 0%
ITK
  %Inh: 0%
[1]
  %Inh: 0%
[2]
  %Inh: 52%
[3]
  %Inh: 22%
[4]
  %Inh: 0%

## FC(F)(F)c1ccc(-c2nn3ncccc3c2-c2ccnc(Nc3cccc(C(F)(F)F)c3)n2)cc1 [GW828205]
HIPK2
  %Inh: 0%
HIPK3
  %Inh: 0%
HIPK4
  %Inh: 11%
HPK1
  %Inh: 0%
HUNK
  %Inh: 32%
ICK
  %Inh: 0%
IGF1R
  %Inh: 3%
IKK-alpha
  %Inh: 0%
IKK-beta
  %Inh: 0%
IKK-epsilon
  %Inh: 0%
INSRR
  %Inh: 0%
INSR
  %Inh: 0%
IRAK1
  %Inh: 0%
IRAK3
  %Inh: 11%
IRAK4
  %Inh: 0%
ITK
  %Inh: 15%
[1]
  %Inh: 0%
[2]
  %Inh: 5%
[3]
  %Inh: 0%
[4]
  %Inh: 0%

## Nc1n[nH]c2nnc(-c3ccccc3)cc12 [SB-517389]
HIPK2
  %Inh: 55%
HIPK3
  %Inh: 83%
HIPK4
  %Inh: 0%
HPK1
  %Inh: 35%
HUNK
  %Inh: 32%
ICK
  %Inh: 6%
IGF1R
  %Inh: 0%
IKK-alpha
  %Inh: 6%
IKK-beta
  %Inh: 23%
IKK-epsilon
  %Inh: 22%
INSRR
  %Inh: 0%
INSR
  %Inh: 0%
IRAK1
  %Inh: 22%
IRAK3
  %Inh: 0%
IRAK4
  %Inh: 25%
ITK
  %Inh: 13%
[1]
  %Inh: 13%
[2]
  %Inh: 8%
[3]
  %Inh: 42%
[4]
  %Inh: 0%

## Cn1ccc2ncnc(Oc3ccc(NC(=O)Nc4cccnc4)c(Cl)c3)c21
HIPK2
  %Inh: 4%
HIPK3
  %Inh: 0%
HIPK4
  %Inh: 6%
HPK1
  %Inh: 11%
HUNK
  %Inh: 24%
ICK
  %Inh: 0%
IGF1R
  %Inh: 16%
IKK-alpha
  %Inh: 13%
IKK-beta
  %Inh: 10%
IKK-epsilon
  %Inh: 0%
INSRR
  %Inh: 0%
INSR
  %Inh: 6%
IRAK1
  %Inh: 0%
IRAK3
  %Inh: 12%
IRAK4
  %Inh: 6%
ITK
  %Inh: 11%
[1]
  %Inh: 12%
[2]
  %Inh: 4%
[3]
  %Inh: 0%
[4]
  %Inh: 21%

## CCCc1ccc(S(=O)(=O)NC2CCN(c3ccnc(Nc4ccc(OC)cc4)n3)C2)cc1 (centres unmarked) [GSK1379737]
HIPK2
  %Inh: 0%
HIPK3
  %Inh: 8%
HIPK4
  %Inh: 0%
HPK1
  %Inh: 31%
HUNK
  %Inh: 10%
ICK
  %Inh: 0%
IGF1R
  %Inh: 8%
IKK-alpha
  %Inh: 36%
IKK-beta
  %Inh: 0%
IKK-epsilon
  %Inh: 0%
INSRR
  %Inh: 0%
INSR
  %Inh: 0%
IRAK1
  %Inh: 39%
IRAK3
  %Inh: 0%
IRAK4
  %Inh: 24%
ITK
  %Inh: 14%
[1]
  %Inh: 34%
[2]
  %Inh: 0%
[3]
  %Inh: 73%
[4]
  %Inh: 0%

## Clc1ccc(-c2cc(-c3c[nH]nc3-c3ccccn3)ccn2)cc1 [GW681251]
HIPK2
  %Inh: 0%
HIPK3
  %Inh: 19%
HIPK4
  %Inh: 0%
HPK1
  %Inh: 24%
HUNK
  %Inh: 6%
ICK
  %Inh: 0%
IGF1R
  %Inh: 4%
IKK-alpha
  %Inh: 0%
IKK-beta
  %Inh: 28%
IKK-epsilon
  %Inh: 3%
INSRR
  %Inh: 0%
INSR
  %Inh: 0%
IRAK1
  %Inh: 43%
IRAK3
  %Inh: 0%
IRAK4
  %Inh: 8%
ITK
  %Inh: 16%
[1]
  %Inh: 0%
[2]
  %Inh: 0%
[3]
  %Inh: 2%
[4]
  %Inh: 0%
